For assay [1], the system named is Zika virus NS2B-NS3 protease. Put plainly: Primary screen GU AMC qHTS for Zika virus inhibitors (AID 1347154).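 Further: 0% = no-inhibitor control and -100% = no-enzyme control; nearly all actives have a fitted effect of over 70% in size.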 An outline of the steps:
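Unlinked Zika NS2B hydrophilic domain–NS3 protease complex at 25 nM in 10 mM Tris-HCl pH 8.0, 0.01% Tween 20, with an AMC peptide substrate. Fluorescence change (340/450 nm) over 15 min at room temperature, normalized to controls, fitted to 4-parameter Hill.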

The target in assay [2] is Lysine-specific demethylase 5B (Homo sapiens) (UniProt Q9UGL1). As to the kind of experiment: Optimization screen for KDM5B Histone Demethylases FDH coupled qHTS against the LOPAC library (AID 1347166). Further: 0% is about no effect. The procedure, abridged:
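KDM5BDeltaAP (200nM final) in 50mM HEPES pH 7.5, 0.01% Tween-20 was preincubated with compound for 10 min at room temperature. A substrate mix of 12.5uM H3K4Me3, 25uM a-ketoglutarate, ascorbate, Fe2+, NAD+ and formaldehyde dehydrogenase was then added. NADH fluorescence (340/450 nm) was read initially and after 30 min.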
A general note: Quantitative high-throughput screening tests each substance at several concentrations.

Assay [3] in a line: qHTS to identify inhibitors of the type 1 interferon - major histocompatibility complex class I in skeletal muscle: primary screen against the NCATS LOPAC collection (AID 1347405).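 Further: human myoblasts with HiBiT tag on endogenous HLA-B stimulated by IFN-beta; lytic HiBiT luminescence reporting HLA-B protein level.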 Further: potency means the concentration at half of the fitted maximal effect. An outline of the steps: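 First, engineered myoblasts carrying HLA-B-HiBiT were seeded in medium lacking dexamethasone with 4 ng/ml IFN-beta. After 1 hr, compounds were pinned in (top 46 uM final, 7 points). After 24 hrs at 37 C, luminescence was measured following 10 min lysis.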

Assay [4] in a line: qHTS to identify inhibitors of the type 1 interferon - major histocompatibility complex class I in skeletal muscle: primary screen against the NCATS Pharmaceutical Collection (AID 1347407).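 Further: luminescence of HiBiT knocked into endogenous HLA-B as interferon-induced MHC class I level; on the % scale 0 is the no-effect control and ±100 the full control effect.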 An outline of the steps:
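Compounds […] were added to CRISPR-engineered HLA-B-HiBiT C25cl48 human myoblasts with 4.0 ng/ml IFN-beta. After 24 hrs at 37 C, cells were lysed and HiBiT luminescence measured.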

Assay [5] in a line: qHTS for inhibitors of adenylyl cyclases using a fission yeast platform: a pilot screen against the NCATS LOPAC library (AID 1347410).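 Further: plate controls were DMSO vehicle for no effect and DPI positive control for full effect.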 An outline of the steps:
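GFP from fbp1-GFP reporter, read by Acumen laser cytometry, indicates AC inhibition in fission yeast expressing AC9, GNAS and PDE4D2. Cells grown 18 h in the dark at 30C with compounds, final up to 57 uM.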

Assay [6] has as its target Protein phosphatase 1D (Homo sapiens) (UniProt O15297). Put plainly: RapidFire Mass Spectrometry qHTS Assay for Modulators of WT P53-Induced Phosphatase 1 (WIP1) (AID 1347424).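 Further: series mostly up to about 63 µM; plate controls were DMSO wells for no effect and GSK830371 inhibitor control at 10 µM for full effect.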 The procedure, abridged: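 RapidFire MS readout of dephosphorylated VEPPL-S-QETFS product, with 1 uM isotope-labelled peptide standard. Reaction: 10 nM WIP1, 2 uM phosphopeptide substrate, 5 min, room temperature, after 1 h compound preincubation; stopped with 0.5% formic acid.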

For assay [7] the target is unchanged. As to the kind of experiment: Rhodamine-PBP qHTS Assay for Modulators of WT P53-Induced Phosphatase 1 (WIP1) (AID 1347425). Further: % of control where 0% means no effect. An outline of the steps:
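5 nM WIP1 + 10 uM Rh-PBP, 50 mM Tris pH 7.5, 30 mM MgCl2, 1 mM TCEP, 0.1 mM EGTA, BSA; cpds pinned, 1 hr RT; + 10 uM phosphopeptide; fluorescence 1-min reads x 11 min; delta = f1 - f0.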

Assay [8] in a line: Validation qHTS assay for inhibitors of Activation Induced Cytidine Deaminase (AID): UDG Counterscreen signal (AID 1347427). Further: 0% is about no effect. An outline of the steps: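 Fluorescence at 560 nm excitation, 665 nm emission reports UDG signal after 250 mM NaOH (2x) addition and 30 min. Enzymes (AID 1 uM, UDG 2 U/mL, at 4/3x) preincubated 10 min with compound, then 4 h with 4x 250 nM DJC20/DJC23 substrate at room temperature.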

In assay [9] the target is Single-stranded DNA cytosine deaminase (Homo sapiens) (UniProt Q9GZX7). Put plainly: Validation qHTS assay for inhibitors of Activation Induced Cytidine Deaminase (AID): AID signal (AID 1347429). Further: on the % scale 0 is the no-effect control and ±100 the full control effect. The procedure, abridged:
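Steps: dispense AID with UDG; pin-transfer compound up to 114 uM final; add DJC20/DJC23 substrate and hold 4 hr at room temperature; add NaOH, hold 30 min; read FRET signal (540/590 nm).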

Assay [10] in a line: Primary qHTS for inhibitors of La Crosse Virus (LACV) - induced cell death in SH-SY5Y cells (AID 1508616). Further: potency means the concentration at half of the fitted maximal effect.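 On activity change: top concentration of the series differs between compounds; 0% = infected DMSO wells and 100% = uninfected DMSO wells; higher means more rescue of cells from virus-induced death.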 The procedure, abridged: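 SH-SY5Y, 6000 cells/well; cpd via pin tool in DMSO; LACV 0.01 MOI; 6 d 37C 5% CO2; ATPLite, 5 min RT; luminescence normalized to ±virus DMSO controls.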
The subject of assay [11] is Zika virus NS2B-NS3 protease (linked construct). Put plainly: Confirmatory screen NINDS AMC qHTS for Zika virus inhibitors (AID 1347152).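 Further: top concentration of the series differs between compounds; 0% = no-inhibitor control and -100% = no-enzyme control; nearly all actives have a fitted effect of over 70% in size.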 The procedure, abridged:
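IC50s from 4-parameter Hill fits of percent inhibition, based on AMC fluorescence gain (340/450 nm) over 15 min with 10 microM Bz-Nle-KRR-AMC. Enzyme: 1 nM linked NS2B-NS3 in Tris-HCl pH 8.0; 15-min compound preincubation.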

Assay [12] deals with Zika virus NS2B-NS3 protease (unlinked complex). Put plainly: Confirmatory screen GU AMC qHTS for Zika virus inhibitors (AID 1347153).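 Further: percent inhibition with 0% = no inhibitor control and 100% = no enzyme control; nearly all actives have a fitted effect of over 70% in size.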 An outline of the steps: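 Fluorescence change (ex 340/em 450 nm) over 15 min, ~20% substrate conversion, normalized to no-inhibitor and no-enzyme controls, then Hill-fitted. Unlinked protease at 25 nM; AMC peptide 10 µM.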
Assay [13] in a line: Confirmatory screen NINDS Rhodamine qHTS for Zika virus inhibitors (AID 1347161).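 Further: series mostly up to about 110 µM; plate controls were no-inhibitor control for no effect and no-enzyme control for full effect; nearly all actives have a fitted effect of over 60% in size.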 The procedure, abridged: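 Purified linked NS2B-NS3 protease (NS2B hydrophilic domain joined to NS3 protease by flexible linker), 25 nM in 10 mM Tris-HCl pH 8.0, 0.01% Tween 20. Compounds titrated, 15 min preincubation at room temperature; 1.5 microM Rhodamine110 substrate, FITC fluorescence change over 15 min.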

The nature of assay [14]: Vero cells viability qHTS for Zika virus inhibitors (AID 1347167). Further: on the % scale 0 is the no-effect control and ±100 the full control effect. The procedure, abridged:
(§1)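 qHTS titration; 24-48 h compound exposure, 37 degrees C/5% CO2; DMEM, 4% FBS; CellTiter Glo ATP luminescence.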

A short description of assay [15]: HepG2 cells viability qHTS for Zika virus inhibitors (AID 1347168). Further: on the % scale 0 is the no-effect control and ±100 the full control effect. The procedure, abridged:
as §1

Assay [16] relates to Zika virus NS2B-NS3 protease (linked construct). As to the kind of experiment: Primary screen NINDS Rhodamine qHTS for Zika virus inhibitors (AID 1347160). Further: nearly all actives have a fitted effect of over 55% in size. Particulars: outcome: dose series up to 57.1 µM. An outline of the steps: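 Enzyme (25 nM, linked NS2B-NS3) was preincubated 15 min with compound in 10 mM Tris-HCl pH 8.0, 0.01% Tween 20. Rhodamine110 substrate (1.5 microM) was then added and fluorescence read at start and after 15 min.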

Assay [17] is described as follows: qHTS to identify inhibitors of the type 1 interferon - major histocompatibility complex class I in skeletal muscle: primary screen against the NCATS Mechanism Interrogation Plate v5.0 (MIPE) Libary (AID 1347411).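 Further: plate controls were vehicle for no effect and reference inhibitor for full effect; nearly all actives have a fitted effect of over 65% in size.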 An outline of the steps:
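Seed engineered human myoblasts (HLA-B HiBit) in medium without dexamethasone containing 4 ng/ml IFN-beta; after 1 hr add compound titrations (top 46 uM final). Incubate 24 hrs at 37 C, lyse 10 min with HiBiT reagent, read luminescence.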

Results on eleven molecules are retold here after PubChem BioAssay (NCATS).

Values without a mark were called inactive. Records with an inconclusive call do not appear. Activity calls are given as the source filed them. The call rests on the fitted dose curve; in most records, active means well fitted curve in the direction sought with a large enough effect; inconclusive means small, poorly fitted or top-dose-only effect, or another doubt; inactive means no such curve, though single readings can be large; an effect the other way counts as inactive or inconclusive.

Chain of Single-stranded DNA cytosine deaminase (Homo sapiens) (Q9GZX7 whole entry, looked up): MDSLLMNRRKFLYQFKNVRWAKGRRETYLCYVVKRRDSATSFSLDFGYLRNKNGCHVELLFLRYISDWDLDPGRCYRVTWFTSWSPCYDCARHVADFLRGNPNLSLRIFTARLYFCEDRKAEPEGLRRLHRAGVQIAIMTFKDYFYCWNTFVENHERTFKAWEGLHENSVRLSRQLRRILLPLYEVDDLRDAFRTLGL
Chain of Lysine-specific demethylase 5B (Homo sapiens) (Q9UGL1 whole entry, looked up): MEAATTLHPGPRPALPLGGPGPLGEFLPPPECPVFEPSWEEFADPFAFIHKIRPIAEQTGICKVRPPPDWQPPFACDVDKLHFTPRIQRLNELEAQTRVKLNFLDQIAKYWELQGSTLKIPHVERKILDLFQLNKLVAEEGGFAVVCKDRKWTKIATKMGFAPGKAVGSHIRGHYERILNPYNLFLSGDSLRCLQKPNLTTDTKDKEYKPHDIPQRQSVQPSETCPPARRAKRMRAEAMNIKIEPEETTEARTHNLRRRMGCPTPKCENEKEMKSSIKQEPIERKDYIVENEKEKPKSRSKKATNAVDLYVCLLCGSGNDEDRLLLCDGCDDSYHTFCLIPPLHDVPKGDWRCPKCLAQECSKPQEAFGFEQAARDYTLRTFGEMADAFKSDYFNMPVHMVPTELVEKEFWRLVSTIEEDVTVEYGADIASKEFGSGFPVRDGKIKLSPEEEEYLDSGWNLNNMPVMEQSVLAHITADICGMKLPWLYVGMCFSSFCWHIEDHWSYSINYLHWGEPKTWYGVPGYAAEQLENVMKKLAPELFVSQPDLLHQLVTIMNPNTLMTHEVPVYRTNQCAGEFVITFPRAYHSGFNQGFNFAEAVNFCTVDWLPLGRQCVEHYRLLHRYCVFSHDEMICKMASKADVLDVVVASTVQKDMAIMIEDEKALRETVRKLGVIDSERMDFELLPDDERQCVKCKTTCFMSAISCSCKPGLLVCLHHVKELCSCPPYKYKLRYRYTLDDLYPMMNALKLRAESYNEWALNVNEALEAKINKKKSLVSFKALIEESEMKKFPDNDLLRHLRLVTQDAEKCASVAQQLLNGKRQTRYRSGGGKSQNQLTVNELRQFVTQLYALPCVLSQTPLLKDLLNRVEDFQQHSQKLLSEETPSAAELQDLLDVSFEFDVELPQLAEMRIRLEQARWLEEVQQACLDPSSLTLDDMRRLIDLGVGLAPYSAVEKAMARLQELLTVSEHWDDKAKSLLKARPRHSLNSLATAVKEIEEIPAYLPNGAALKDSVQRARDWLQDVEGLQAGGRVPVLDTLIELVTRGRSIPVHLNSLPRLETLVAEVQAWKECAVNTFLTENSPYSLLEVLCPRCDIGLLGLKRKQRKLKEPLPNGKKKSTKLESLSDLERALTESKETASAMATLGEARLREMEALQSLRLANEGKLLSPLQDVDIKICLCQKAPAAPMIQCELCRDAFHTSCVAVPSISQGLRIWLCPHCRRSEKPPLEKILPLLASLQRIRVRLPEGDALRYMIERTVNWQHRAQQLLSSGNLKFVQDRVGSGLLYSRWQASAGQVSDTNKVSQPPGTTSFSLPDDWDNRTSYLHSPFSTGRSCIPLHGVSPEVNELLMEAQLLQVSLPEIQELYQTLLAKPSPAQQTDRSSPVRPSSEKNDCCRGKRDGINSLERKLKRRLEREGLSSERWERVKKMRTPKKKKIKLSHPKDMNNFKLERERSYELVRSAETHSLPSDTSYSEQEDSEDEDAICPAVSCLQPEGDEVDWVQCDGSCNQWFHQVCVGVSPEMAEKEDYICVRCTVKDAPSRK
Chain of Protein phosphatase 1D (Homo sapiens) (O15297 whole entry, looked up): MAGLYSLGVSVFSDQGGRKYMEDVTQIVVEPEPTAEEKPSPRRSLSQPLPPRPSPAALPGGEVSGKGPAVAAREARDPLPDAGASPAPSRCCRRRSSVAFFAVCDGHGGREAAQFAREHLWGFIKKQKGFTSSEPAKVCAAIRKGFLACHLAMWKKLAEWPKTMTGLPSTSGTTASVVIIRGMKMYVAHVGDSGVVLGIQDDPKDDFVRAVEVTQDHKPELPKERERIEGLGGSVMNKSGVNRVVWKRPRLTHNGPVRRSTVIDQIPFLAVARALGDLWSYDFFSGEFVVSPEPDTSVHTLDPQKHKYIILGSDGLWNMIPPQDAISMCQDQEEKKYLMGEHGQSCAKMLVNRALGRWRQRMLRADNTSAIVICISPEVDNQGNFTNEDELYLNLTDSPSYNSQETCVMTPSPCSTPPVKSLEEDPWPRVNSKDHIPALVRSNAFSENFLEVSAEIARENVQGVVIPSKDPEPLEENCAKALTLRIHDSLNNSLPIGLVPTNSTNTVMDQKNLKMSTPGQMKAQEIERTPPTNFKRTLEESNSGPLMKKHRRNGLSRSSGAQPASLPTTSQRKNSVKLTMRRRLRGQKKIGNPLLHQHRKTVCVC

In the case of `Cc1scc2c1N(C(=O)CN1CCN(C)CC1)c1ccccc1NC2=O`, the molecule was classed as inactive in assay [1], in assay [5], in assay [7] and in assay [8]. Also, the Potency entry in assay [2], in assay [3], in assay [4], in [6], in [9] and in assay [10] was “inactive” each time.

As to `O=C(O)CN(CCN(CC(=O)O)CC(=O)O)CCN(CC(=O)O)CC(=O)O`, the call in assay [1], in [5], in [7] and in [8] was inactive. Moreover, the Potency entry in assay [2], in assay [3], in [4], in assay [6], in assay [9] and in assay [10] was “inactive” throughout.

`COc1ccc(CCN(C)CCCC(C#N)(c2cc(OC)c(OC)c(OC)c2)C(C)C)cc1OC` (configuration not stated): the result in [1], in assay [5], in assay [7] and in assay [8] was inactive. The Potency result in [2], in assay [3], in [4], in [6], in [9] and in assay [10] was “inactive” in each case.

In the case of `CCOC(=O)c1cnc2c(cnn2CC)c1NN=C(C)C`, the call in assay [11], in [12], in assay [1], in assay [14], in [15] and in assay [5] was inactive. In addition, the outcome in [7] and in assay [8] was inactive. For the same molecule, the Potency result in [13], in assay [2], in [3], in [4], in [6] and in assay [9] was “inactive” throughout. Also, the Potency entry in assay [10] was “inactive”.

On to `C[N+](C)(C)CCOC(N)=O`, for which the call in [1], in assay [5], in assay [7] and in assay [8] was inactive. In addition, the Potency result in [2], in assay [3], in assay [4], in [6], in [9] and in assay [10] was “inactive” throughout.

Regarding `CCCN1C[C@H](CSC)C[C@@H]2c3cccc4[nH]cc(c34)C[C@H]21`, the result in assay [1], in assay [16], in assay [5], in assay [7] and in assay [8] was inactive. The Potency entry in assay [2], in assay [3], in [4], in assay [6], in [9] and in assay [10] was “inactive” each time.

Take `NC/C=C/C(=O)O`: the molecule was called inactive in assay [1], in assay [5], in [7] and in assay [8]. Besides, the Potency result in assay [2], in assay [3], in assay [4], in [6], in assay [9] and in assay [10] was “inactive” in each case.

Consider `Nc1ncn([C@@H]2O[C@H](CO)[C@@H](O)[C@H]2O)c(=O)n1`, for which the result in [1], in [5], in assay [7] and in [8] was inactive. Also, the Potency entry in assay [2], in [4], in [6] and in [9] was “inactive” in each case. Moreover, the Potency is 8.91 µM (active) in assay [3] and 1.12 µM (active) in assay [10].

As to `CCCN(CCC)C(=O)C(CCC(=O)O)NC(=O)c1ccccc1` (configuration not stated), the result in [1], in assay [5], in [7] and in assay [8] was inactive. Moreover, the Potency result in assay [2], in assay [3], in assay [4], in assay [17], in assay [6] and in assay [9] was “inactive” throughout. The Potency entry in [10] was “inactive”.

Consider `c1cc(CN2CCCCC2)cc(OCCCNc2nc3ccccc3s2)c1`, for which the result in assay [1], in assay [5], in assay [7] and in assay [8] was inactive. Moreover, the Potency result in assay [2], in assay [3], in assay [4], in assay [6], in assay [9] and in assay [10] was “inactive” each time.

Consider `NC(Cc1ccc(Cl)cc1)C(=O)O` (configuration not stated), for which the activity change, negative = inhibition in assay [1] was -1.34% [at 0.59 µM]; in assay [4], 1.91% [at 0.727 µM]; in assay [6] it was 4.3% [at 0.505 µM]; in assay [7] it was -2.63% [at 0.575 µM]. Moreover, the Potency result in assay [2], in assay [3], in [9] and in [10] was “inactive” throughout. For the same molecule, the result in [5] and in assay [8] was inactive.
